Experimental findings from PubChem BioAssay (NCI) are described below.

Common to all, as to test: NCI-60 one-dose screen, 48 h (100 = growth as untreated, 0 = no growth, -100 = all killed)
Settings in all cases: 10 µM unless noted

Test [1] relates to NCI-H23 lung.
For test [2], the system named is NCI-H226 lung.
Test [3] concerns NCI-H322M lung.
In test [4] the test system is HOP-62 NSCLC.
The test system of test [5] is NCI-H460 lung.
Test [6] relates to HOP-92 NSCLC.
The subject of test [7] is NCI-H522 lung.
The subject of test [8] is A549/ATCC NSCLC.
In test [9] the test system is 786-0 renal.
Test [10] concerns COLO 205 colon.

SMILES strings stand for the structures. Compounds without any hit were thinned out: in the full panel of roughly 83,000, 20% have a hit.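 Single-dose data. Exposure time 48 hours. Values below 10 considered active.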 Unmarked numbers belong to inactive results. Active and inactive are the calls of the source.

On to `Cc1nn(-c2ccccc2)c2nc3c(c(-c4ccc(Cl)cc4)c12)CNC1(CCSCC1)N3`, for which the growth is 97.4% in test [1]; 81.2% in test [2]; 100% in test [3]; 93.6% in test [4]; 99.6% in test [5]; 74.1% in test [6]. In addition, the growth was 110% in [7], 87% in test [8], 105% in test [9] and 94.5% in [10].
Turning to `CCCCCCN(CCCCCC)c1ccc(/C=C2/SC(=O)N(c3nc(N4CCCC4)nc(N4CCCC4)n3)C2=O)c(C)c1`, the growth in [1] is 47.2%; in test [2], 92.5%; in test [3] it was 99%; in [4], 119%; in test [5] it was 57.5%; in [6], -3.12% (active). For the same molecule, the growth in [7] was 53.2%; in test [8], 54.2%; in test [9], 63.5%; in [10], 82.1%.
As to `C=CCn1c(C)nc2cc(Nc3nc(Cl)nc4ccccc34)ccc21`, the growth in test [1] is 97.9%; in test [2] it was 90.1%; in test [3], 109%; in test [4] it was 108%; in test [5] it was 99.2%; in test [6] it was 91.9%. The growth in [7] is 97.4%; in test [8], 81.4%; in test [9], 87.8%; in test [10] it was 126%.
For `Cc1c(C(=O)OC(=NC2CCCCC2)NC2CCCCC2)sc2c1c(=O)nc1c(C#N)n[nH]n12`, the growth was 97.3% in [1]; 131% in test [2]; 115% in test [3]; 89.5% in test [4]; 112% in test [5]; -16.8% (active) in [6]. Also, the growth in test [7] is 89.2%; in test [8] it was 108%; in [9], 92%; in [10] it was 120%.
Regarding `CCc1ccccc1NC(=O)/C(C#N)=C/c1ccc(OC)cc1`, the growth in [1] is 98.2%; in test [2], 97.5%; in [3] it was 87.8%; in test [4], 96%; in test [5], 104%; in [6], 86.9%. Further, the growth is 91.4% in [7], 94% in test [8], 107% in test [9] and 119% in [10].
Turning to `COC(=O)c1ccc(C2Nc3ccc(S(=O)(=O)Nc4ccc(C)c(C)c4)cc3C3OCCC23)cc1` (stereo not given), the growth in [1] was 59.5%; in test [2], 85.9%; in test [3] it was 96%; in test [4] it was 87.3%; in [5], 86%; in [6], 66%. Also, the growth was 52.6% in [7], 78.8% in test [8], 93.9% in test [9] and 94% in [10].
On to `COC(=O)c1c2c(c[n+]([O-])c1C)C(=O)C=CC2=O`, for which the growth in test [1] is 60.4%; in [2], 98.1%; in [3], 110%; in [4], 104%; in [5] it was 98.4%; in test [6] it was 70.8%. For the same molecule, the growth in test [7] is -69.9% (active); in test [8], 100%; in [9] it was 91.6%; in [10], 33.5%.
Turning to `Cc1cc(NCc2cc(Nc3ccnc4cc(Cl)ccc34)ccc2F)nc(N2CCOCC2)n1`, the growth was 43.8% in [1]; 61.2% in test [2]; 71.3% in test [3]; -9.53% (active) in test [4]; 39.8% in [5]; 42.5% in test [6]. Moreover, the growth in test [7] was 21.8%; in test [8], 59.4%; in test [9] it was 1.21% (active); in test [10], 35.5%.
`CC1(C)CC(=O)C2=C(C1)N(c1ccc(OC(F)(F)F)cc1)C(N)=C(C#N)C2c1ccc(Cl)cc1` (stereo not given): the growth was 85.6% in [1]; 90.7% in [2]; 91.3% in test [3]; 72.7% in [4]; 93.7% in test [5]; 58.5% in test [6]. Besides, the growth in [7] is 63.1%; in test [8], 76.3%; in test [9], 78.6%; in test [10], 96.6%.
Turning to `Cc1c(Cl)cc(-n2c(=O)c3ccccc3c3ccccc3c2=O)cc1Cl`, the growth was 97.6% in [1]; 108% in [2]; 87.3% in test [3]; 92.6% in [4]; 111% in [5]; 98.4% in [6]. For the same molecule, the growth was 98.7% in test [7], 102% in [8], 98.6% in test [9] and 98.2% in [10].
Consider `Cc1ccccc1NC(=O)N/C(N)=N/c1nc(-c2cccc([N+](=O)[O-])c2)cs1`, for which the growth is 16.8% in [1]; 58.8% in test [2]; 90.7% in [3]; 42.3% in [4]; 27% in [5]; 60.2% in test [6]. The growth in test [7] was 18%; in test [8] it was 54.2%; in [9], 71.6%; in test [10] it was 37.5%.
Turning to `O=C(O)c1ccc2c(c1)CCC2`, the growth was 108% in test [1]; 104% in [2]; 106% in [3]; 114% in test [4]; 115% in [5]; 117% in test [6]. Moreover, the growth in [7] is 104%; in test [8], 104%; in test [9] it was 105%; in [10] it was 104%.
As to `CCCCn1c(=O)c2c(nc3n2CCCN3CCc2ccc(OCC(=O)NCCN(CC)CC)cc2)n(CCCC)c1=O`, the growth is 68.7% in test [1]; 72.9% in test [2]; 94.4% in test [3]; 56.1% in test [4]; 56.9% in test [5]; 27.8% in test [6]. Moreover, the growth in test [7] is 44.1%; in test [8] it was 64.2%; in test [9], 11.3%; in [10], 25.7%.
Turning to `COc1cc2nc(Cl)nc(Nc3ccc(S(=O)(=O)Nc4nccs4)cc3)c2cc1OC`, the growth is 101% in [1]; 91.9% in [2]; 102% in test [3]; 92% in [4]; 106% in test [5]; 118% in test [6]. The growth in test [7] is 91.3%; in [8], 102%; in test [9] it was 101%; in [10], 110%.
Consider `COC(=O)c1c2c(c(C)[n+]([O-])c1C)C(=O)C(NCc1ccc(F)c(Cl)c1)=CC2=O`, for which the growth is 16.3% in [1]; 84.3% in [2]; 3.24% (active) in test [3]; 28.3% in test [4]; 7.33% (active) in [5]; 19% in [6]. The growth in test [7] was -26.6% (active); in test [8], 1.3% (active); in [9] it was -93.5% (active); in test [10], -75.5% (active).
In the case of `CC1(C)OC2C(CO[Si](C)(C)C(C)(C)C)OC(n3c(I)c(C#C[Si](C)(C)C)c(=O)[nH]c3=O)C2O1` (stereo not given), the growth in test [1] was 76.9%; in test [2], 103%; in [3], 106%; in test [4], 99.1%; in test [5], 106%; in test [6], 98.8%. For the same molecule, the growth in [7] is 90%; in test [8], 94.9%; in [9], 93.9%; in test [10], 111%.
As to `Cn1cc(-c2csc(-c3ccccc3)n2)c2cccnc21`, the growth is -54.3% [100 µM] (active) in test [1]; -11.7% [100 µM] (active) in test [2]; -23.6% [100 µM] (active) in [3]; -74.3% [100 µM] (active) in test [4]; -56.2% [100 µM] (active) in test [5]; -53% [100 µM] (active) in test [6]. The growth in test [7] is -24.3% [100 µM] (active); in test [8], -12.8% [100 µM] (active); in test [9], -77.4% [100 µM] (active); in test [10] it was -67.2% [100 µM] (active).
Turning to `COc1cccc(-c2nc3sccn3c2-c2ccnc(NCCNS(=O)(=O)c3cccc(Cl)c3)c2)c1`, the growth in [1] is 53.5%; in test [2], 40.7%; in test [3], 80.8%; in [4], 70.9%; in [5] it was 45.4%; in test [6], 37.2%. Moreover, the growth in test [7] is 56.7%; in [8] it was 45.4%; in test [9], 63.6%; in [10], 34.8%.
On to `CC(C)CCC[C@@H](C)[C@H]1CC[C@H]2[C@@H](Nc3ccc(O)cc3)CCC[C@]12C`, for which the growth was 84.2% in [1]; 105% in [2]; 105% in [3]; 108% in test [4]; 104% in test [5]; 136% in test [6]. Moreover, the growth is -42.6% (active) in [7], 95.5% in test [8], 109% in [9] and 95.5% in test [10].
On to `NC(=O)c1ccc[n+](Cc2ccc(Cl)cc2Cl)c1`, for which the growth was 102% in [1]; 99.3% in test [2]; 104% in [3]; 88.3% in test [4]; 102% in test [5]; 96% in [6]. The growth is 79.4% in test [7], 70.1% in [8], 94.7% in test [9] and 111% in test [10].
As to `CC/C=C/C/C=C/C/C=C/C/C=C/C/C=C/C/C=C/CCC(=O)Nc1ccn([C@@H]2O[C@H](CO)[C@@H](O)C2(F)F)c(=O)n1`, the growth in test [1] was 1.56% (active); in test [2], 8.09% (active); in test [3], 51.9%; in [4], 8.82% (active); in test [5] it was 9.01% (active); in [6] it was 32.1%. Moreover, the growth is 39.8% in test [7], 17.6% in [8], 0.0768% (active) in test [9] and 11.8% in test [10].
In the case of `CNC(=O)NCC1OC(n2cnc3c(NC(=O)Nc4ccccc4)ncnc32)C(O[Si](C)(C)C(C)(C)C)C1CC(=O)N(C)OC` (stereo not given), the growth in test [1] is 48.2%; in test [2] it was 40.6%; in test [3], 78.8%; in test [4], 60.3%; in [5], 18.1%; in [6], -34.3% (active). The growth in test [7] was 65.9%; in [8], 2.06% (active); in test [9], 47.4%; in [10], -100% (active).
With `CC(=O)OC1CCC2(C)C(=CC3C4CCC(=O)C4(C)CCC32)C1` (stereo not given), the growth in test [1] was 102%; in test [2], 107%; in test [3], 113%; in test [4], 111%; in [5], 108%; in test [6], 101%. Further, the growth in [7] is 96.9%; in [8], 101%; in test [9] it was 102%; in [10], 94%.
For the molecule `O=c1oc2ccccc2c(Cl)c1Cl`, the growth was 60.6% in [1]; 70.8% in test [2]; 91.5% in test [3]; 83.3% in test [4]; 103% in [5]; 97.4% in test [6]. The growth in [7] is 22.9%; in test [8], 89.6%; in test [9] it was 47.3%; in test [10] it was 11.8%.
Regarding `COc1cc2ncn3c(=O)c4c5c(sc4nc3c2cc1OC)CCCC5`, the growth in test [1] was 91.4%; in test [2] it was 93.8%; in test [3], 96.9%; in test [4], 89.8%; in [5] it was 100%; in [6] it was 115%. The growth in test [7] is 80.1%; in test [8], 96.4%; in [9], 105%; in test [10], 106%.
With `CN(C)CCCn1c(=O)c2ccccc2c2ccccc21`, the growth in test [1] is 76.8%; in [2], 87.6%; in [3] it was 98.5%; in [4], 80.1%; in [5], 66.5%; in test [6], 45.5%. Moreover, the growth was 53.1% in test [7], 87.2% in test [8], 68.4% in [9] and 55% in test [10].
`O=C1OC(c2nc3ccccc3s2)=C/C1=C\c1ccc(O)cc1`: the growth was 98.9% in test [1]; 99.5% in test [2]; 110% in test [3]; 91.8% in [4]; 101% in test [5]; 87.9% in test [6]. The growth in test [7] was 91.4%; in [8], 109%; in [9] it was 107%; in [10], 102%.
